# This is part of a sample that, as a whole, favours compounds with a hit. Of some 83,000 tested, about 20% had one in any assay.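 Method: cells in 96-well plates; compound added at one concentration; 48 h incubation; percent growth measured; values under 10 scored active.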 Calls of active or inactive are those of the source.
# Tested on: ACHN renal
# Test: NCI-60 one-dose screen, 48 h (100 = growth as untreated, 0 = no growth, -100 = all killed)
# Conditions: 10 µM unless noted
# Experimental: Growth inhibition of the ACHN human tumor cell line is measured as a screen for anti-cancer activity. Cells are grown in 96 well plates and exposed to the test compound for 48 hours. Compounds are tested at a single concentration, which is 10^-5 M for most compounds. The reported endpoint is percent growth (GI% or GIPRCNT), where numbers from 0 - 100% represent growth inhibition, and numbers from -100% - 0 represent cell death. For example, a value of 40 represents 60% growth inhibition. A value of 0 means no net growth occurred over the course of the experiment. A value of -40 indicates 40% of cells at the beginning of the experiment died by the end of the experiment. A value of -100 means all cells are dead at the end of the experiment.
# NCI-60 Human Tumor Cell Lines Screen was performed using the standard one-dose NCI protocol, which is described in more detail at https://dtp.cancer.gov/discovery_development/nci-60/default.htm.
# Compounds with GIPRCNT values below 10 were considered active. Activity score was based on GIPRCNT using the following formula: […]
# Score is 0 for GIPRCNT values of 100 or above, 50 for GIPRCNT values of 0, and 100 for GIPRCNT values of -100.
row,Structure (SMILES),growth
1,CC(=O)c1ccc(Nc2nc(C(C)=O)c(C)s2)cc1,100% (inactive)
2,C(=N/Nc1ncnc2nc[nH]c12)/c1ccccn1,23.4% (inactive)
3,COc1cccc(-c2nc(-c3ccc(NC(=O)C(C)C)cc3)[nH]c2-c2ccnc(Br)c2)c1,28.8% (inactive)
4,NCCCNc1nc2ccc(Cl)cc2c2c(=O)c3cc(F)ccc3sc12,35.4% (inactive)
5,COc1ccc(/C=C(/C#N)n2nnc3cccc(F)c32)cc1,31.5% (inactive)
6,COc1ccc(C2C(C#N)=C(N)Oc3c2sc2c(C)cccc32)cc1 (stereo not given),28.3% (inactive)
7,Cc1c(C(=O)NCCCc2ccccc2)sc2ncc(-c3ccc(Br)cc3)n12,103% (inactive)
8,Cc1ccc(-c2nc(N3CCN(C(=O)c4ccc(OC(F)(F)F)cc4)CC3)c3ccccc3n2)cc1,89.5% (inactive)
9,COc1cc(C2CC(c3cccc(Br)c3)=NN2C(C)=O)cc(OC)c1OC (stereo not given),39.8% (inactive)
10,CSc1nc2ccc(C)cc2cc1/C=N/O,82.8% (inactive)
11,CC([C@H]1CCC2C3CCC4C[C@@H](NC=O)CC[C@]4(C)C3CC[C@@]21C)N(C)C (stereo not given in full),6.15% (active)
12,Cc1ccc(/C=C(\C#N)n2nc3cccc(F)c3n2)cc1,79.7% (inactive)
13,O=C(Nc1ccc(-c2nc(-c3cccc(OCCN4CCOCC4)c3)c(-c3ccnc(Br)c3)[nH]2)cc1)c1ccccc1,28.3% (inactive)
14,Cc1onc2c(-c3ccccc3)n[nH]c(=O)c12,107% (inactive)
15,CC1=C(SCCC(=O)OC(C[Se]C2=C(C)C(=O)c3ccccc3C2=O)C(=O)NC(C)(C)C)C(=O)c2ccccc2C1=O (stereo not given),-78.3% (active)
16,COc1ccc(C(=O)N=Nc2c(O)n(C)c3ccccc23)cc1,91.4% (inactive)
17,CC1(C)C2CC1C1(/C=N\Nc3ccccc3)C(C2)C(C#N)(C#N)C1(C#N)C#N (stereo not given),75.9% (inactive)
18,Fc1cc(-c2nnc3n2NC(=Nc2ccc(Cl)cc2)CS3)c(Cl)cc1Cl,95.2% (inactive)
19,COc1cc(C(=O)/C=C/c2c(Cl)nc3sccn23)cc(OC)c1OC,86.4% (inactive)
20,CCN(CC)CCCNc1nc2ccccc2c2c(=O)c3cc(Cl)ccc3sc12,47.3% (inactive)

row,Structure (SMILES),growth
1,Cc1ccc(/C=C2\Oc3ccc(O)c(O)c3C2=O)cc1,29.1% (inactive)
2,NCCCNc1nc2ccccc2c2c(=O)c3cc(F)cc(F)c3sc12,-60.3% (active)
3,COc1ccc2c(c1)c(-c1nn3cc(-c4cccs4)nc3s1)cn2C,69.9% (inactive)
4,C/C(=C(/c1ccccc1)c1ccc(N2C(=O)c3cccc4c(N5CCN(C)CC5)ccc(c34)C2=O)cc1)c1ccccc1,89.5% (inactive)
5,O=c1c2cccc(F)c2sc2c(NCCCNCCO)nc3ccccc3c12,15.3% (inactive)
6,COc1cccc2c(=O)c3c(sc12)c(NCCCN)nc1ccccc13,29.4% (inactive)
7,CCCCNc1nc(NN2C(=O)c3cccc4cccc(c34)C2=O)nc(-n2cnc3ccccc32)n1,81.3% (inactive)
8,COc1ccc(S(=O)(=O)n2c3ccccc3n3ncc(-c4nnc(C)o4)c23)cc1,45.7% (inactive)
9,COc1cccc(Cc2cc(-c3ccccc3)nn(CC(=O)c3ccccc3)c2=O)c1,52% (inactive)
10,O=C(CS(=O)c1oc(-c2cccs2)nc1S(=O)(=O)c1ccc(Br)cc1)c1ccccc1 (stereo not given),94.1% (inactive)
11,Cc1[nH]c(C(=O)Nc2ccc(C(=O)N3CCNCC3)cc2OC(C)C)c(Cl)c1Cl,67.7% (inactive)
12,NCCCNc1nc2ccccc2c2c(=O)c3cc(F)cc(Cl)c3sc12,61.9% (inactive)
13,N#Cc1ccc(NC(=O)c2sc3nc4c(cc3c2N)C(=O)CCC4)cc1,108% (inactive)
14,CCCCn1c(-c2ccc(C(=O)O/N=C(\N)c3ccc(OC)cc3)cc2)nc(-c2ccccc2)c1-c1ccccc1,-97.9% (active)
15,CC(=O)O.CN1[CH-]N(Cc2ccc(C#N)cc2)c2ccccc21.[Ag+],106% (inactive)
16,O=c1c2cc(F)ccc2sc2c(N3CCNCC3)nc3ccc(F)cc3c12,-41.6% (active)
17,Cc1ccc(-c2nc(SCC(=O)Nc3nc(-c4ccc(Cl)cc4)cs3)[nH]c(=O)c2C#N)cc1,101% (inactive)
18,CC(=O)N1N=C(c2ccc(Nc3nc(Nc4ccc(F)cc4)nc(Nc4ccc(Cl)cc4)n3)cc2)CC1c1ccc(Cl)cc1 (stereo not given),83.1% (inactive)
19,CCCSc1nc2ccc(C)cc2cc1/C=[N+](\[O-])c1ccccc1,49.2% (inactive)
20,O=c1c2cc(F)ccc2sc2c(NCCCNCCO)nc3ccccc3c12,8.85% (active)
